Measurements reported in PubChem BioAssay (EPA / NIEHS).
Inconclusive results are not listed. Active and inactive are the calls of the source. How the source made its calls: active means hit-call score of the fitted dose curve at least 0.9, where 1 is the maximum; inconclusive means response in the unintended direction; inactive means score below 0.9.

molecular target: Estrogen receptor beta (Homo sapiens) (UniProt Q92731); assay: OT_ER_ERbERb_0480: Odyssey Thera (OT) 8-hour HEK293T Protein-Complementation Assay for Estrogen Receptor-beta/-beta Homodimer (AID 2283357);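 further: active means signal gain over DMSO baseline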
Sequence (Q92731 whole entry, looked up, the tested form may be a part): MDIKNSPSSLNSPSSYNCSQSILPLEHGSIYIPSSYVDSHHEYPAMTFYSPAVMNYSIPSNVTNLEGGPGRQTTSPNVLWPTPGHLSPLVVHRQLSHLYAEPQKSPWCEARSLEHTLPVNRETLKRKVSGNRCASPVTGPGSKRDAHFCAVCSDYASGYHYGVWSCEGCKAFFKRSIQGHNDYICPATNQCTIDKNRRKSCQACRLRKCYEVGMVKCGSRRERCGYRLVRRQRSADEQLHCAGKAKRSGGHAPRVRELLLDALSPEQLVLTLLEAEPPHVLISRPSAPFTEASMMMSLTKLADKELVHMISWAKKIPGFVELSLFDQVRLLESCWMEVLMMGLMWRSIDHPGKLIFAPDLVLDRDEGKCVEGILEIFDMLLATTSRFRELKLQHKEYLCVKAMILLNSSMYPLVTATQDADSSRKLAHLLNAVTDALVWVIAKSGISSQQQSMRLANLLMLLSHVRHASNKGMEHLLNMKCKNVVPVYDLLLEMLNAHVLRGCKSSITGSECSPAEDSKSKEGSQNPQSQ
Procedure, shortened: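 Cells (HEK293T, stable ER-beta LBD PCA pair) are treated 8 hours, fixed and Draq5-stained; signal is fluorescence intensity increase relative to vehicle, fitted in the gain direction.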

outcome, inactive:
O=C(O)CCN(C1(C(=O)NO)CCCC1)S(=O)(=O)c1ccc(Oc2ccc(F)cc2)cc1
COc1ccc(/C=C/S(=O)(=O)NC(=O)c2ccc(C)cc2Cl)cc1
CC(C)CC(C)(O)C#CC(C)(O)CC(C)C (centres undefined)
Cc1[nH]cnc1C[C@H]1CCc2c(C)c3ccccc3n2C1=O
CC(C)(O)c1coc(S(=O)(=O)NC(=O)Nc2c3c(cc4c2CCC4)CCC3)c1
CC[C@H]1OC(=O)[C@H](C)[C@@H](O[C@H]2C[C@@](C)(OC)[C@@H](O)[C@H](C)O2)[C@H](C)[C@@H](O[C@@H]2O[C@H](C)C[C@H](N(C)C)[C@H]2O)[C@](C)(O)C[C@@H](C)C(=O)[C@H](C)[C@@H](O)[C@]1(C)O
CC(=O)OCCC(C)C
CCOC(=O)c1ccc(C2CCC(NC[C@H](O)COc3ccc(O)c(NS(C)(=O)=O)c3)CC2)cc1 (some centres undefined)
CCCCCCCCCCCCCCCO
O=C1CCCCCN1
CNCc1ccc(NC(=O)c2c[nH]c3c2C(=O)CCC3)cc1
Cc1c(-c2cccnc2)c2ccccc2n1CCCCC(=O)O
On1ccccc1=S
O=C(O)c1cc(N=Nc2ccc(S(=O)(=O)Nc3ccccn3)cc2)ccc1O
O=C1OC(=O)C2C3C=CC(C3)C12 (centres undefined)
Clc1nc(Cl)c(Cl)c(Cl)c1Cl
CN(C)c1ccc(Cc2ccc(N(C)C)cc2)cc1
NC(=O)NO
CCN(C(=O)c1cc(C)cc(OC[C@H](C)Nc2ccncc2)c1)C(C)C
